# Measurements reported in PubChem BioAssay.
# Values without a mark were called inactive. Active and inactive are the calls of the source. Unless noted, no stated cut-off is given here; in the data, active means inhibition above about 30%; inactive means the rest.
# Assays:
# [1] = biological target: Nuclear receptor coactivator 3 (Homo sapiens) (UniProt Q9Y6Q9); assay: SRC3 coactivator transcriptional activity inhibitors, confirmation, cell-based, luminescence, quadruplicate (AID 588792;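 active means mean inhibition over 43.08%, the solvent-only control mean plus 3 SD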;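 further: 0% = DMSO treated cells and 100% = gossypol at 36 µM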); details: HEK293 GAL4-SRC3 luciferase reporter, at 3.6 µM, hits give high values
# [2] = test system: transactivating tegument protein VP16 (Human herpesvirus 1), Gal4-VP16 luciferase reporter; assay: VP16 transactivation inhibitors, counter-screen for SRC3 inhibitor project, cell-based, luminescence, high throughput (AID 588794); details: mammalian cells, VP16-driven luciferase reporter luminescence; at 3.6 µM; hits give high values
# [3] = biological target: Nuclear receptor coactivator 1 (Homo sapiens) (UniProt Q15788); assay: SRC1 coactivator transcriptional activity inhibitors, confirmation, cell-based, luminescence, quadruplicate (AID 588820;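 active means mean inhibition above 46.68%, the untreated control wells mean plus 3 SD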;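 further: 0% = DMSO wells and 100% = gossypol 36 µM treated wells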); details: HEK293 GAL4-SRC1 luciferase reporter, at 3.6 µM, hits give high values
# [4] = VP16 transactivation inhibitors, counter-screen for SRC1 inhibitor project, cell-based, luminescence, high throughput (AID 588824; in the data active means inhibition above about 25%); details: cell-based VP16 transactivation luciferase luminescence; at 3.6 µM; hits give high values
# [5] = StAR promoter reporter inhibitors, counter-screen for LRH-1 inverse agonist project, cell-based, luminescence, high throughput (AID 651611; in the data active means inhibition above about 28%); details: StAR promoter luciferase reporter counterscreen, at 3.6 µM, hits give high values
# [6] = biological target: Nuclear receptor subfamily 5 group A member 2 (Homo sapiens) (UniProt O00482); assay: LRH-1 (NR5A2) inverse agonists, retest, confirmation, cell-based, luminescence (AID 651613; in the data active means inhibition above about 42%;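 further: HEK293T cells co-transfected with LRH-1 and StAR promoter luciferase reporter; 0% = vehicle wells and 100% = parental cells lacking receptor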); details: cell-based LRH-1 luciferase reporter, inverse agonism; at 3.6 µM; hits give high values
# [7] = biological target: Steroidogenic factor 1 (Homo sapiens) (UniProt Q13285); assay: SF1 (NR5A1) inverse agonists, counter-screen for LRH-1 inverse agonist project, cell-based, luminescence, high throughput (AID 651614; in the data active means inhibition above about 44%;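 further: cells cotransfected with StAR promoter reporter and SF1 expression vector; 0% = vehicle on cells with receptor and 100% = vehicle on cells lacking receptor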); details: cell-based SF1 luciferase reporter, at 3.6 µM, hits give high values
# [8] = VP16 transactivation reporter inhibitors, counter-screen for LRH-1 inverse agonist project, cell-based, luminescence, high throughput (AID 651615; in the data active means inhibition above about 33%); details: Gal4-VP16 luciferase reporter cells, at 3.6 µM, hits give high values
# [9] = test system: transactivating tegument protein VP16 (Human herpesvirus 1); assay: VP16 transactivation reporter inhibitors, counter-screen for SRC2 inhibitor project, cell-based, luminescence, single concentration (AID 652007; in the data active means inhibition above about 36%); details: cell-based VP16 transactivation luciferase reporter, at 8.9 µM, hits give high values
# [10] = biological target: Nuclear receptor coactivator 2 (Homo sapiens) (UniProt Q15596); assay: SRC2 coactivator transcriptional activity inhibitors, confirmation, cell-based, luminescence, HEK293, triplicate (AID 652008;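 active means mean inhibition above 46.5%, the solvent-only control mean plus 3 SD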;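 further: 0% = DMSO-treated cells and 100% = Gossypol at 36 µM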); details: HEK293 GAL4-SRC2 luciferase reporter, at 8.9 µM, hits give high values
# Sequence of Nuclear receptor coactivator 1 (Homo sapiens) (Q15788 whole entry, looked up, the tested form may be a part): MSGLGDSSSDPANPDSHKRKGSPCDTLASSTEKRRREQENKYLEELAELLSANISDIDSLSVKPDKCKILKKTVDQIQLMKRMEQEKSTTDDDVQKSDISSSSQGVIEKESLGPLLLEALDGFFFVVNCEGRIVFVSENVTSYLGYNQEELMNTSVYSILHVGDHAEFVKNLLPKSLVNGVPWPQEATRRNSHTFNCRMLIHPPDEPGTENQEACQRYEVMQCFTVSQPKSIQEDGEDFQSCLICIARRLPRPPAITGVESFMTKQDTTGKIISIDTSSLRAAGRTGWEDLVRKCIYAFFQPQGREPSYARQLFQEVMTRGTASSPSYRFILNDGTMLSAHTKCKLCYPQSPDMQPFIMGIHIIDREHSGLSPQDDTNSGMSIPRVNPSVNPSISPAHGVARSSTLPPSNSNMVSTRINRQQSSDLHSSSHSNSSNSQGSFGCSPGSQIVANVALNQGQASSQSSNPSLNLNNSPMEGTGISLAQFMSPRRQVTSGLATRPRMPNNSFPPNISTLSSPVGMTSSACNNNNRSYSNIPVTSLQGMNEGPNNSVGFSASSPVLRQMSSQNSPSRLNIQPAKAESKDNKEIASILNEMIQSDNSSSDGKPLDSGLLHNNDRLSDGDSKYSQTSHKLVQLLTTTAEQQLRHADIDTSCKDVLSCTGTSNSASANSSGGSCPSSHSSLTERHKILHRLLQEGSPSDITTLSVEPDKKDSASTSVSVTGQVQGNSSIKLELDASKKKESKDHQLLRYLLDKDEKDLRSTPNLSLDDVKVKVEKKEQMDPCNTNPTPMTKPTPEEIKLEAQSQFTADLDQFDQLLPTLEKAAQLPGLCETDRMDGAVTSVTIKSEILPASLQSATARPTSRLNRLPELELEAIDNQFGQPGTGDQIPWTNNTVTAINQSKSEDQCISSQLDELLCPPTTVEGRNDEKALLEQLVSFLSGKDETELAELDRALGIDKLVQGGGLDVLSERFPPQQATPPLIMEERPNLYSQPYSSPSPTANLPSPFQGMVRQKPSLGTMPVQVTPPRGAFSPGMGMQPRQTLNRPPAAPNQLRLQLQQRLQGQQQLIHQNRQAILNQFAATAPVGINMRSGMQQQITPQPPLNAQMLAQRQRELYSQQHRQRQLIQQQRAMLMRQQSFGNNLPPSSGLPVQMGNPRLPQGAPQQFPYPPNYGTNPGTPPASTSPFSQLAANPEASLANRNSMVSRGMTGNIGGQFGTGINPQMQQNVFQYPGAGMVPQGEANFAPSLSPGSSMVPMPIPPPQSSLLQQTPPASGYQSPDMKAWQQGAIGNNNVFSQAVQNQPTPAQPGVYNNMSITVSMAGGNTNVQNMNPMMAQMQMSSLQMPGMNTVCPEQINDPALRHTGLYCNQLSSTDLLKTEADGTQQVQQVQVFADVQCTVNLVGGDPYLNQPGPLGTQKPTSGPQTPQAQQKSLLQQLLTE
# Sequence of Nuclear receptor subfamily 5 group A member 2 (Homo sapiens) (O00482 whole entry, looked up): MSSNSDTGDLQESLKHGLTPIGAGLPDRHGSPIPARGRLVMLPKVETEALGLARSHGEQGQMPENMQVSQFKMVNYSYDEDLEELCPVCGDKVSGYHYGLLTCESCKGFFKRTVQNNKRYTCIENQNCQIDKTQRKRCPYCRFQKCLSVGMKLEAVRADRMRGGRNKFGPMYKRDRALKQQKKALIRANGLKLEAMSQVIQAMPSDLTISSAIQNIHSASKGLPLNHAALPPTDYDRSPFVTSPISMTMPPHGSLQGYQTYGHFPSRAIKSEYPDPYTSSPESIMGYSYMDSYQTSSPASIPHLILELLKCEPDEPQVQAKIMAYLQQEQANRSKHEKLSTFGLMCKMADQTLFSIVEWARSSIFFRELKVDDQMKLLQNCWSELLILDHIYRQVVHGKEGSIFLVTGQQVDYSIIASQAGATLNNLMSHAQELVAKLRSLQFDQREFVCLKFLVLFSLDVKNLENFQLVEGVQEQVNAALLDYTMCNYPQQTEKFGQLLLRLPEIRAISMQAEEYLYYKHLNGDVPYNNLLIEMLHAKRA
# Sequence of Steroidogenic factor 1 (Homo sapiens) (Q13285 whole entry, looked up, the tested form may be a part): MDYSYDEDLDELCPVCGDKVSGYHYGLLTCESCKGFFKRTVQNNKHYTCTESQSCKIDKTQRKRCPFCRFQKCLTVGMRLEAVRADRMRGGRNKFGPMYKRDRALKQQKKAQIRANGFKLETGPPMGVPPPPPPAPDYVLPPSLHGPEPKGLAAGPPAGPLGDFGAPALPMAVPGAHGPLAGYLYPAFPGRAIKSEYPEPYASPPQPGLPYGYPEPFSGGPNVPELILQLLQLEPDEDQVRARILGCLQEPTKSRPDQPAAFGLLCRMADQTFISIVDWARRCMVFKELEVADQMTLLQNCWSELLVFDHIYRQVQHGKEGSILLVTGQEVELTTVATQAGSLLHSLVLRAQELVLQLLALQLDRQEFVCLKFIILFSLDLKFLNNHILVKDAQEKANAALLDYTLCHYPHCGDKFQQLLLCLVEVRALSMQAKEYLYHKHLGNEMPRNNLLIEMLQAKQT
# Sequence of Nuclear receptor coactivator 3 (Homo sapiens) (Q9Y6Q9 whole entry, looked up, the tested form may be a part): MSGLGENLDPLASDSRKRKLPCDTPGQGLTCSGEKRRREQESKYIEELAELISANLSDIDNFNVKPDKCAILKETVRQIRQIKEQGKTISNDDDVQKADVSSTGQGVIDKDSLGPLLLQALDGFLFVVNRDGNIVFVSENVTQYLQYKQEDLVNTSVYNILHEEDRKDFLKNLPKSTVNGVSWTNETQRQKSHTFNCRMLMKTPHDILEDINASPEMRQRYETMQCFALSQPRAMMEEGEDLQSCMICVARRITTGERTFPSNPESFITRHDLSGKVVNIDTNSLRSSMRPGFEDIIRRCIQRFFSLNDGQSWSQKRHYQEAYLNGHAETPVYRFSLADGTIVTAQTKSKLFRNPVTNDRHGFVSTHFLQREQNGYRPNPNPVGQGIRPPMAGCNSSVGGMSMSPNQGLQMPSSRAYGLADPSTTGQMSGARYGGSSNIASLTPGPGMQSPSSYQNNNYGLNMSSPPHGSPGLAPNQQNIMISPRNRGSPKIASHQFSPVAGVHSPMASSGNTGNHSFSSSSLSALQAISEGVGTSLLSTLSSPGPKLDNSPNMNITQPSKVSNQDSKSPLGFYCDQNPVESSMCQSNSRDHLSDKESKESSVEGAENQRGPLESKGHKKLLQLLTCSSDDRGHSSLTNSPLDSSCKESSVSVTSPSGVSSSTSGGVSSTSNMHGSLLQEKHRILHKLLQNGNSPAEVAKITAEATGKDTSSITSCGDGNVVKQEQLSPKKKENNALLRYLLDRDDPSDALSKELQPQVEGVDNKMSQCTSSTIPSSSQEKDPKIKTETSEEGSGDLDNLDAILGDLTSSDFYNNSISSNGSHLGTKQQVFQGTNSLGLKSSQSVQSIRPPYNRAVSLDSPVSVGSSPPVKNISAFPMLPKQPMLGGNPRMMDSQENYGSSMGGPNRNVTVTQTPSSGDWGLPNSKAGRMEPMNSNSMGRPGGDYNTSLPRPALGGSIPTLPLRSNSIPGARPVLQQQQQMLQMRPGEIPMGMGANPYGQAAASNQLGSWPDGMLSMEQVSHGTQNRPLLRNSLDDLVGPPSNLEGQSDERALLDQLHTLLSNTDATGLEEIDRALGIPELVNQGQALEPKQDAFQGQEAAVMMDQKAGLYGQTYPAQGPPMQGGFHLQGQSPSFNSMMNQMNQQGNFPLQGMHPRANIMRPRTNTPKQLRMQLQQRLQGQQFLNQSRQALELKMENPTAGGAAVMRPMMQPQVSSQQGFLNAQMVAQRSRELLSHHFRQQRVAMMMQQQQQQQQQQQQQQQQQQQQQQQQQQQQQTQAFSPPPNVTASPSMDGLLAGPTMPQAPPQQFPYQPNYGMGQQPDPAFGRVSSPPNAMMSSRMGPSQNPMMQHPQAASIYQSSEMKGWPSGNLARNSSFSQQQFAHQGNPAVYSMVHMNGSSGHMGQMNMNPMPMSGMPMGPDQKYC
SMILES,inhibition [1],inhibition [2],inhibition [3],inhibition [4],inhibition [5],inhibition [6],inhibition [7],inhibition [8],inhibition [9],inhibition [10]
C=C1C(=O)[C@]23C[C@H]1CCC2[C@@]1(C)C(C[C@@H]3O)[C@](C)(C(=O)OC)CC[C@@H]1O (stereo not given in full),40%,24.9%,-14.1%,37.1% (active),43.8% (active),41.3% (active),42.4%,49.4% (active),34.8%,49.3% (active)
CC1CC(C)C(=NNC(N)=O)C(C(O)CC2CCC(=O)NC2=O)C1 (stereo not given),9.15%,11.3%,33.6%,7.8%,63.1% (active),76.7% (active),75.8% (active),30%,8%,-0.31%
S=C(NCCCCN(Cc1ccc(Cl)cc1)c1ccc(Br)cn1)NCCCc1cnc[nH]1,93.1% (active),72.5% (active),76.5% (active),60.9% (active),90.1% (active),103% (active),96.7% (active),86.5% (active),23.1%,54.5% (active)
COc1ccc(/C=C2\SC(=O)N(CCCC(=O)Nc3ccc(C(=O)O)cc3)C2=O)cc1,78% (active),71.8% (active),72.8% (active),63.3% (active),74.1% (active),75.4% (active),71.5% (active),58.1% (active),88.3% (active),93.3% (active)
COc1ccc2c(c1)-c1c(ssc1=S)C(C)(C)N2,73.3% (active),54.6% (active),64% (active),50.3% (active),28.7% (active),46.7% (active),41.5%,67.9% (active),6.45%,49.7% (active)
COc1ccccc1C(=O)Nc1nc2ccccc2[nH]1,79.4% (active),72.7% (active),58.5% (active),75.2% (active),75.3% (active),75.4% (active),83.8% (active),66.3% (active),89.6% (active),93.8% (active)
Nc1ccc(Oc2ccccc2-c2ccccc2)cc1,42.6%,17.6%,14.7%,19%,30.3% (active),53.5% (active),49.6% (active),39.6% (active),80.5% (active),87.8% (active)
